Results taken from PubChem BioAssay (EPA / NIEHS).
Where “and” joins values, the source holds several entries; their conditions need not be identical. Equal entries are not always repeated. Records with an inconclusive call do not appear. A structure can be active in one record and inactive in another. Calls of active or inactive are those of the source. How the source made its calls: active means hit-call score of the fitted dose curve at least 0.9, where 1 is the maximum; inconclusive means response in the unintended direction; inactive means score below 0.9.

Columns and labels:
[1] = biological target: Cellular tumor antigen p53 (Homo sapiens) (UniProt P04637); assay: TOX21_p53_BLA_p2_ratio: Tox21 HCT-116 p53 Agonism Beta-lactamase Assay, Ratio, Phase 2 (AID 2283592)
Chain of Cellular tumor antigen p53 (Homo sapiens) (P04637 whole entry, looked up): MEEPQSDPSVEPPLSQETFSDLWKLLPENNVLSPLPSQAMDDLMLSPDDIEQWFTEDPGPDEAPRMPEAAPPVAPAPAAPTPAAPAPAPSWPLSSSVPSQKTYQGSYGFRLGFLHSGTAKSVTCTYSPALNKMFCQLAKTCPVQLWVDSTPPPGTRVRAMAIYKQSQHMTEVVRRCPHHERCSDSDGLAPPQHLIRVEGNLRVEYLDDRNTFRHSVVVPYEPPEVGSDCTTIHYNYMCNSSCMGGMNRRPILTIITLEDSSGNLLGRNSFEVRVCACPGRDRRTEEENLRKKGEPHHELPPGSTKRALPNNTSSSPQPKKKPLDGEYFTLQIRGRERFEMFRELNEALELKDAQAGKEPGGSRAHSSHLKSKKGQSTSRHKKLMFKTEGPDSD
Method in brief: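 HCT-116 cells with p53-responsive beta-lactamase reporter, 4000 cells/well, preincubated 5 h, then compound in DMSO (217-fold dilution) for 16 h at 37C. CCF4-AM substrate 2 h at room temperature; 460/530 nm emission ratio fitted upward versus DMSO.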

[2] = biological target: Cellular tumor antigen p53 (Homo sapiens) (UniProt P04637); assay: TOX21_p53_BLA_p3_ratio: Tox21 HCT-116 p53 Agonism Beta-lactamase Assay, Ratio, Phase 3 (AID 2283596)
Method in brief: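 HCT116 p53-bla cells (4000/well) given compound in DMSO (217-fold dilution) after 5 h, incubated 16 h at 37C. CCF4-AM substrate 2 h at room temperature; 460/530 nm emission ratio, gain fitted against DMSO.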

[3] = TOX21_p53_BLA_p4_viability: Viability Assessment in the Tox21 HCT-116 p53 Agonism Beta-lactamase Assay, Phase 4 (AID 2283597);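 further: hits lower the luminescence signal meaning cytotoxicity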
Method in brief: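 HCT-116 p53-bla cells, 4000/well, dosed after 5 h attachment and incubated 16 h at 37 °C, 5% CO2. Viability from CellTiter-Glo ATP luminescence after 30 min at room temperature, taken after the beta-lactamase read; loss of signal indicates cytotoxicity.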

[4] = biological target: Cellular tumor antigen p53 (Homo sapiens) (UniProt P04637); assay: TOX21_p53_BLA_p5_ratio: Tox21 HCT-116 p53 Agonism Beta-lactamase Assay, Ratio, Phase 5 (AID 2283599)
Method in brief: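 HCT-116 p53-bla cells (4000/well) plated 5 h, dosed with compound (217-fold DMSO dilution) for 16 h at 37 C; CCF4-AM substrate 2 h at room temperature. Activity is the 460/530 nm emission ratio (405 nm excitation), fitted in gain-of-signal direction versus DMSO.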

[5] = TOX21_p53_BLA_p5_viability: Viability Assessment in the Tox21 HCT-116 p53 Agonism Beta-lactamase Assay, Phase 5 (AID 2283600)
Method in brief: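 HCT-116 p53 beta-lactamase reporter cells, 4000/well, were exposed to compound (pin transfer, 217-fold dilution) for 16 hours at 37C. Cellular ATP was read by CellTiter-Glo luminescence after 30 min at room temperature.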

[6] = biological target: Cellular tumor antigen p53 (Homo sapiens) (UniProt P04637); assay: TOX21_p53_BLA_p4_ratio: Tox21 HCT-116 p53 Agonism Beta-lactamase Assay, Ratio, Phase 4 (AID 2283601)
Method in brief: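 HCT-116 p53 beta-lactamase reporter cells (4000/well) preincubated 5 h, then compound (217-fold dilution of DMSO stock) for 16 h at 37C. CCF4-AM substrate added 2 h at room temperature; 460/530 nm emission ratio fitted upward versus DMSO.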

[7] = Tanguay_ZF_120hpf_MORT_legacy: (Legacy) Oregon State University Tanguay Lab 120 Hour Post-fertilization zebrafish Assay for Mortality (AID 2283633);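 on AC50: fitted as increase in binary mortality versus DMSO negative control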
Method in brief: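 Dechorionated Tropical 5D wild-type zebrafish embryos, one per well from 6 hpf, static exposure in 0.64% DMSO at 28C until 120 hpf. Mortality scored as binary by brightfield microscopy at 24 and 120 hpf.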

[8] = Tanguay_ZF_120hpf_YSE_legacy: (Legacy) Oregon State University Tanguay Lab 120 Hour Post-fertilization zebrafish Assay for Yolk Sac Edema (AID 2283634)
Method in brief: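 Dechorionated Tropical 5D wild-type zebrafish embryos were exposed statically, one per well, from 6 to 120 hpf at 28C in 0.64% DMSO. Yolk sac edema was scored present/absent by brightfield at 120 hpf, and dead embryos were excluded.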

[9] = Tanguay_ZF_120hpf_SNOU_legacy: (Legacy) Oregon State University Tanguay Lab 120 Hour Post-fertilization zebrafish Assay for Snout Malformation (AID 2283637)
Method in brief: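 Dechorionated tropical 5D wild-type zebrafish embryos exposed statically from 6 to 120 hpf at 28C, one per well, in 0.64% DMSO. Snout malformation scored as present/absent by brightfield at 120 hpf; dead embryos not scored.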

[10] = Tanguay_ZF_120hpf_JAW_legacy: (Legacy) Oregon State University Tanguay Lab 120 Hour Post-fertilization zebrafish Assay for Jaw Malformation (AID 2283638)
Method in brief: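 Dechorionated Tropical 5D wild-type zebrafish embryos, one per well, exposed statically from 6 hpf to 120 hpf at 28C in 0.64% DMSO. Jaw malformation was scored by brightfield microscopy as present or absent. It was not scored in dead embryos.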

[11] = Tanguay_ZF_120hpf_OTIC_legacy: (Legacy) Oregon State University Tanguay Lab 120 Hour Post-fertilization zebrafish Assay for Otic Vesicle Malformation (AID 2283639)
Method in brief: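 Tropical 5D wild-type zebrafish embryos statically exposed in 0.64% DMSO at 28C until 120 hpf; 5uM trimethyltin chloride as positive control. Otic vesicle malformation scored present/absent by brightfield; dead embryos not scored; gain fitted versus DMSO.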

[12] = Tanguay_ZF_120hpf_PE_legacy: (Legacy) Oregon State University Tanguay Lab 120 Hour Post-fertilization zebrafish Assay for Pericardial Edema (AID 2283640)
Method in brief: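 Tropical 5D wild-type zebrafish embryos were statically exposed until 120 hpf at 28C, with 0.64% DMSO final. Pericardial edema was scored by brightfield as present or absent; endpoints were not scored in dead embryos.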

[13] = Tanguay_ZF_120hpf_BRAI_legacy: (Legacy) Oregon State University Tanguay Lab 120 Hour Post-fertilization zebrafish Assay for Brain Malformation (AID 2283641)
Method in brief: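 Tropical 5D wild-type zebrafish embryos exposed statically until 120 hpf at 28C, 0.64% DMSO final, sealed and dark. Brain malformation scored present/absent by brightfield at 120 hpf; dead embryos excluded. Trimethyltin chloride 5uM positive control.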

[14] = Tanguay_ZF_120hpf_SOMI_legacy: (Legacy) Oregon State University Tanguay Lab 120 Hour Post-fertilization zebrafish Assay for Somite Malformation (AID 2283647)
Method in brief: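 Dechorionated Tropical 5D wild-type zebrafish embryos, one per well from 6 hpf, statically exposed at 28C to 120 hpf in 0.64% DMSO; somite malformation scored present/absent by brightfield; trimethyltin 5 uM positive control; dead embryos not scored.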

[15] = Tanguay_ZF_120hpf_PFIN_legacy: (Legacy) Oregon State University Tanguay Lab 120 Hour Post-fertilization zebrafish Assay for Pectoral Fin Malformation (AID 2283648);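 further: each larva judged yes or no for fin defect by brightfield with dead larvae skipped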
Method in brief: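 Dechorionated Tropical 5D wild-type zebrafish embryos, one per well, statically exposed from 6 to 120 hpf at 28C with 0.64% DMSO final. Pectoral fin malformation scored present/absent by brightfield at 120 hpf; not scored in dead embryos.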

[16] = Tanguay_ZF_120hpf_CFIN_legacy: (Legacy) Oregon State University Tanguay Lab 120 Hour Post-fertilization zebrafish Assay for Caudal Fin Malformation (AID 2283649)
Method in brief: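 Dechorionated Tropical 5D wild-type embryos, one per well from 6 hpf, static exposure to 120 hpf at 28C in 0.64% DMSO. Caudal fin malformation scored by brightfield as present/absent; not scored in dead embryos.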

[17] = Tanguay_ZF_120hpf_PIG_legacy: (Legacy) Oregon State University Tanguay Lab 120 Hour Post-fertilization zebrafish Assay for Pigmentation Malformation (AID 2283650)
Method in brief: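 Dechorionated Tropical 5D wild-type embryos, one per well from 6 hpf, statically exposed at 28C in the dark until 120 hpf, 0.64% DMSO final. Pigmentation scored present/absent by brightfield microscopy; dead embryos not scored; fitted versus DMSO.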

[18] = Tanguay_ZF_120hpf_CIRC_legacy: (Legacy) Oregon State University Tanguay Lab 120 Hour Post-fertilization zebrafish Assay for Circulatory Malformation (AID 2283651)
Method in brief: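 Dechorionated wild-type 5D zebrafish embryos, one per well, statically exposed from 6 to 120 hpf at 28C with 0.64% DMSO; circulatory malformation scored present/absent by brightfield microscopy at 120 hpf, dead embryos excluded.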

[19] = Tanguay_ZF_120hpf_EYE_legacy: (Legacy) Oregon State University Tanguay Lab 120 Hour Post-fertilization zebrafish Assay for Eye Malformation (AID 2283636);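 further: binary presence or absence of eye malformation scored by brightfield in 120 hpf larvae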
Method in brief: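 Dechorionated Tropical 5D zebrafish embryos, one per well from 6 hpf, static exposure to 120 hpf at 28C, 0.64% DMSO. Eye malformation scored present/absent by brightfield; dead embryos not scored.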

[20] = Tanguay_ZF_120hpf_AXIS_legacy: (Legacy) Oregon State University Tanguay Lab 120 Hour Post-fertilization zebrafish Assay for Body Axis Malformation (AID 2283635)
Method in brief: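 Dechorionated wild-type Tropical 5D zebrafish embryos, one per well, statically exposed from 6 hpf to 120 hpf at 28C in 0.64% DMSO final. Body axis malformation scored present/absent by brightfield microscopy at 120 hpf; dead embryos excluded.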

Measured: AC50

Cc1ccc(C(C)(C)C)c(O)c1
inactive: [1] | [2] | [4] | [5] | [6] | [7] | [8] | [9] | [10] | [11] | [12] | [13] | [14] | [15] | [16] | [17] | [18]
active: [3] 43.2 µM | [6] 69 µM

Oc1ccc(O)cc1
active: [1] 20.2 µM | [2] 21.4 µM | [3] 47.1 µM and 70.6 µM and 36.2 µM | [5] 17 µM and 35.8 µM and 37.7 µM | [7] 1.77 µM
inactive: [1] | [2] | [4] | [6] | [8] | [19] | [9] | [10] | [11] | [12] | [13] | [14] | [15] | [17]

CCCCCCCCCC[N+](C)(C)[O-]
not listed: [3] | [4] | [20]
inactive: all other assays above

Cc1occc(=O)c1O
not listed: [1] | [2] | [3] | [4] | [5] | [6]
inactive: all other assays above

NC(=Nc1ccccc1)Nc1ccccc1
not listed: [2]
inactive: all other assays above

O=C(O)CN(CC(=O)O)CC(=O)O
not listed: [3] | [11] | [16] | [20]
inactive: all other assays above

OCC(CO)n1cnc(-c2ccc(F)cc2)c1-c1ccnc(Oc2ccccc2)n1
not listed: [2] | [6] | [15] | [19] | [20]
inactive: all other assays above

CCOCCOCCO
not listed: [3] | [5] | [20]
inactive: all other assays above

CC1(C)C(=O)NC(=O)N1CO
not listed: [1] | [3] | [16] | [20]
inactive: all other assays above

CC(=O)[C@@]1(O)CC[C@H]2[C@@H]3CCC4=CC(=O)CC[C@]4(C)[C@H]3CC[C@@]21C
not listed: [1] | [2] | [3] | [4] | [5] | [6] | [17]
inactive: all other assays above

CN(C)CCCN(C)CCCN(C)C
not listed: [3] | [4] | [20]
inactive: all other assays above

OCC(O)CO
not listed: [1] | [2] | [3] | [4] | [5] | [6]
inactive: all other assays above

CCCCC(CC)COP(=O)(OCC(CC)CCCC)OCC(CC)CCCC (stereo not drawn)
not listed: [1] | [6] | [13] | [18]
inactive: all other assays above

C=CCCCCCCCCCCCC
not listed: [3] | [5] | [9] | [10] | [16] | [17]
inactive: all other assays above

O=C(Oc1ccccc1)c1cccc(C(=O)Oc2ccccc2)c1
not listed: [1] | [2] | [3] | [4] | [5] | [6]
inactive: all other assays above

O=C(NS(=O)(=O)/C=C/c1cccs1)c1ccc(F)cc1Br
not listed: [1] | [2] | [3] | [4] | [5] | [6] | [18]
inactive: all other assays above
